PubChem BioAssay AID540333 (Southern Research Specialized Biocontainment Screening …, 2011)
The whole screen tested about 10,000 compounds, of which about 320 (3.2%) were called active. This is one part of a sample in which actives are shown more often than they occur. Unmarked numbers belong to inactive results. Cut-off read from the data, not from the text of the source: active = CPE inhibition mostly above about 9.1% (no sharp cut-off); inactive = mostly below about 7.2%.

Experiment: antivirals protecting cells from dengue CPE – CPE readout, HTS (AID 540333)
Conditions: Dengue virus CPE inhibition in host cells, at 20 µM; stronger effect = higher value

Compound	CPE inhibition
O=C(CNC(=O)C1CCCCC1)Nc1cc(Cl)ccc1Cl	inactive
O=C1C2C3C=CC(c4ccccc4)(C2C(=O)N1c1cccc(Cl)c1)C1C(=O)N(c2cccc(Cl)c2)C(=O)C31 (centres undefined)	25.2% (active)
Cc1nn(Cc2ccc(C(=O)N3N=C(C(F)F)CC3(O)C(F)F)o2)c(C)c1[N+](=O)[O-] (centres undefined)	0.095%
Cc1ccc(C(=O)OC(C(=O)Nc2ccc(Cl)cc2C(F)(F)F)c2ccccc2)cc1 (centres undefined)	7.33%
C[C@H](NC(=O)c1ncn(C)c1C(=O)N[C@@H](C)c1ccccc1)c1ccccc1	0.505%
CCOC(=O)N1CCN(CC(O)COc2ccc(C)cc2C(C)(C)C)CC1 (centres undefined)	2.44%
CCc1nnc(N2C(=O)c3ccc(Oc4ccc([N+](=O)[O-])cc4)cc3C2=O)s1	0.2%
COc1ccc(-n2c(C)cc(/C=N/Nc3nc(N4CCOCC4)nc(N4CCOCC4)n3)c2C)cc1	inactive
CCC(=O)N/N=C(\C)CC(=O)Nc1ccccc1-c1ccccc1	inactive
Cc1cc2cc(CN(Cc3cccs3)C(=S)NCC3CCCO3)c(=O)[nH]c2cc1C (centres undefined)	18.4% (active)
COc1cc(/C=C/C(=O)N(Cc2ccccc2)c2ccccn2)cc(OC)c1OC	inactive
COC(=O)NNC(=O)COc1ccc2ccccc2c1Br	inactive
CC1(C)C(C=C(Cl)Cl)C1C(=O)N(Cc1ccccc1Cl)C1CCS(=O)(=O)C1 (centres undefined)	29.9% (active)
COC(=O)[C@@]12CCCCN1[C@H](c1ccc(-c3ccc(C(C)=O)cc3)c(OC)c1)[C@@H]1C(=O)N(C)C(=O)[C@@H]12	3.06%
COc1ccc(/C=C2/C(=O)N(Cc3ccccc3)N=C2C)cc1	inactive
CCn1cc(Cl)c(C(=O)N2N=C(c3ccc4ccccc4c3)CC2c2ccccc2O)n1 (centres undefined)	10% (active)
CN(c1cccc(NC(=O)CN(c2cccc(Cl)c2)S(=O)(=O)c2ccc(Cl)cc2)c1)S(C)(=O)=O	11.8% (active)
C=CCOC(=O)C1=C[C@@H](c2ccc(C(F)(F)F)cc2)C[C@@H](OCCCCO)O1	0.15%
COCCNC(=S)N1CCc2cc(OC)c(OC)cc2C1COc1ccc(C(C)C)cc1 (centres undefined)	15.5% (active)
CC1CN(CC(=O)Nc2ccccc2Sc2ccccc2)CC(C)O1 (centres undefined)	0.145%
COC(=O)[C@@]1(Cc2ccc(F)cc2)[C@H]2c3cc(C(=O)N(C)C)n(CCc4ccc(OC)c(Br)c4)c3C[C@H]2CN1C(=O)c1ccccc1	21.7% (active)
COc1ccccc1CNC(=O)C(NS(=O)(=O)c1ccc2c(c1)OCCO2)C(C)C (centres undefined)	inactive
Cc1ccc(S(=O)(=O)NCCC(c2ccccc2)c2ccco2)cc1 (centres undefined)	inactive
O=C(Nc1ccc(N2C(=O)c3cccc4cccc(c34)C2=O)cc1)c1ccc(N2CCCCC2)c([N+](=O)[O-])c1	2.95%

Compound	CPE inhibition
CC(=O)c1c(C)[nH]c(C(=O)Nc2nc(-c3ccccc3)c(C)s2)c1C	0.6%
O=C1c2ccccc2C(=O)c2c1cccc2N1CCCC1	0.885%
O=C(Nc1cccc(Cl)c1)c1ccc(Cn2cc(Cl)cn2)cc1	inactive
COc1ccc(NC(=O)CN2CCC(Cc3ccccc3)CC2)cc1S(=O)(=O)N1CCOCC1	0.605%
Cc1ccc(NC(=O)Cc2ccc(Cl)c(Cl)c2)cc1S(=O)(=O)N(C)C	11.7% (active)
CC(C)OC(=O)c1c(NC(=O)CCC(=O)O)sc2c1CCCCC2	inactive
Cc1cc(OCCOCCN(C)C)ccc1Cl	0.765%
CCOC(=O)N1CCN(C(=O)c2ccc(-n3c(C)ccc3C)cc2)CC1	0.68%
Cc1cc(C)cc(-n2c(C)cc(/C=C3\C(=N)N4N=C(CC(C)C)SC4=NC3=O)c2C)c1	15.1% (active)
COc1ccc(/C=C/c2nnc(NC(=O)CSc3ccc(Cl)cc3)s2)cc1	12.2% (active)
COC(=O)c1ccc(COc2cccc3c2CCN(Cc2cccc(C)c2)C3=O)o1	0.825%
COc1cc(C(=O)NCC(c2ccco2)N(C)C)cc(OC)c1OC (centres undefined)	0.055%
COC(=O)c1ccccc1NC(=S)N(Cc1ccc2c(c1)OCO2)Cc1cc2cc(OC)ccc2[nH]c1=O	3.25%
CCNC(=O)c1cc(Cl)ccc1OC	0.845%
COc1cc(NC(=O)CN2C(=O)C(c3ccccc3)=NC23CCCCCC3)cc(OC)c1	14% (active)
O=C(CNC(=O)c1cccc(Cl)c1)N/N=C/C=C/c1ccccc1	0.175%
COCC(C)NC(=O)c1ccccc1[N+](=O)[O-] (centres undefined)	1.6%
C=CCNC(=O)c1c(CSc2ccc(Cl)cc2)noc1C(=O)NCCC	0.85%
COc1ccc(-c2cc(C(=O)OCC(=O)Nc3ccc4c(c3)OCO4)c3ccccc3n2)cc1	0.175%
CCc1ccc(OCC(=O)N2c3ccccc3CCc3ccccc32)cc1	14.2% (active)
O=C(c1ccc(COc2ccc(Br)cc2)o1)N1N=C(C(F)F)CC1(O)C(F)F (centres undefined)	2.42%
Clc1ccc(C2[C@H]3CN(CC4CCCCC4)[C@H](c4ccccc4)C34CC2(c2ccccc2)C4)cn1 (some centres undefined)	4.18%
Cc1cc(-c2n[nH]c(=S)n2/N=C/c2cc([N+](=O)[O-])ccc2Cl)n[nH]1	10.9% (active)
CNC(=S)Nc1cc(Cl)ccc1Oc1ccccc1	0.98%

Compound	CPE inhibition
CN(C)c1ccc(/C=C2\SC(=O)N(CC(O)Cn3c4ccccc4c4ccccc43)C2=O)cc1 (centres undefined)	2.39%
CCC(=O)N1N=C(c2ccc(C)o2)CC1c1ccc(Br)cc1 (centres undefined)	inactive
Cc1ccc(N=Cc2cc3c(cc2O)OC(N)=C(C#N)C3c2ccccc2)cc1 (centres undefined)	23.4% (active)
CC(C)CNC(=S)N1CCN(C(c2ccccc2)c2ccccc2)CC1	27.6% (active)
NS(=O)(=O)c1ccc(NC(=S)NCc2ccccc2Cl)cc1	1.7%
O=C(CN1CCOCC1)NN=C1CCCCCCCCCCC1	inactive
O=[n+]1cc(-c2ccccc2)n([O-])c2c1CCCCC2	0.81%
Cc1cc(C)c(COc2ccc(/C=N/n3c(C)n[nH]c3=S)cc2)c(C)c1	5.91%
O=C(CCSCCc1ccccn1)Nc1c(F)c(F)c(F)c(F)c1F	inactive
O=C(NCc1ccccc1)c1onc(CSc2ccc(F)c(F)c2)c1C(=O)NCc1ccccc1	0.575%
Fc1ccc2nc(Nc3nc4c(F)cc(F)cc4s3)sc2c1	1.16%
c1cnc2cc(-c3ccsc3)ncc2c1	0.12%
N#Cc1ccc(COC(=O)CSc2nnc(N)s2)cc1	0.615%
O=C1CC(N(Cc2cccs2)C(=O)Nc2ccccc2)C(=O)N1c1ccc(Cl)cc1 (centres undefined)	0.225%
CS/C(=N\S(=O)(=O)c1cccs1)Nc1cccc(Cl)c1C	inactive
C=CCn1c(SCc2ccc(C(=O)Nc3nccs3)cc2)nnc1-c1ccc(C)c(Cl)c1	0.44%
CCCCCC[n+]1c(-c2ccccc2)csc1Nc1ccccc1	7.19%
COC(=O)CN1C(=S)N(Cc2ccccc2)C(=O)C1CC(=O)Nc1ccc(OC)cc1 (centres undefined)	inactive
COc1cc2c(cc1OC)C(C)N(C(=O)c1ccc(Br)o1)CC2 (centres undefined)	inactive
CCOc1ccc(NS(=O)(=O)c2cc(NC(=O)CCS(=O)(=O)c3ccc(C)cc3)ccc2OC)cc1	0.21%
CCOC(=O)C(=O)NNc1ccc(C)cc1	inactive
O=C(Nc1cc(S(=O)(=O)Nc2ccc(Cl)cc2)ccc1N1CCCCC1)c1ccc(F)cc1Cl	inactive
c1ccc(-c2csc3ncnc(NCC4COc5ccccc5O4)c23)cc1 (centres undefined)	6.15%
CCN(CC)S(=O)(=O)c1ccc2oc(C(=O)N3CCc4ccccc4C3)c(C)c2c1	0.865%

Compound	CPE inhibition
Cc1ccc(NC(=O)c2cncc(Br)c2)cc1S(=O)(=O)N(C)C	inactive
Cc1ccc(OCC(=O)Nc2cccc(S(=O)(=O)N3CCCCC3)c2)c([N+](=O)[O-])n1	0.73%
CSc1sc(C)cc1/C=N/O	inactive
O=C([O-])c1ccc(-[n+]2c(-c3ccccc3)cc(-c3ccccc3)cc2-c2ccccc2)cc1	10.2% (active)
CC(NC(=O)/C=C/c1cnc2ccccc2n1)C12CC3CC(CC(C3)C1)C2 (centres undefined)	12.8% (active)
Cc1ccc(-c2nc3ccccc3c(=O)n2NC(=O)COc2ccccc2)cc1	0.37%
O=C(CSCc1ccccc1)Nc1ccc(F)c(F)c1	inactive
CCN1C(=O)[C@@H]2[C@@H](c3ccc(-c4ccc(Cl)c(Cl)c4)cc3)N3CCC[C@@]3(C(=O)OC)[C@@H]2C1=O	3.61%
CC(C)(C)OC(=O)N1CCC(NC(=O)c2ncn(Cc3ccccc3)c2C(=O)NC2CCN(C(=O)OC(C)(C)C)CC2)CC1	39.3% (active)
Cc1cc(C)nc(NC(=NCCc2c[nH]c3ccccc23)NC(=O)Nc2ccc(Cl)c(Cl)c2)n1	7.48%
O=C(/C=C\Nc1ccc(Br)cc1)c1cccnc1	0.09%
CCOC(=O)[C@@H]1[C@H]2COc3ccc(Br)cc3[C@@H]2N2C(=O)N(c3ccc(OC)cc3)C(=O)[C@]12C	1.7%
COc1ccc(NCc2nnc(SCC(=O)Nc3nc(-c4ccccc4)cs3)n2-c2ccccc2)cc1	inactive
Cc1ccc(CN2C(=O)C(CC(C)C)Nc3ncnc(N4CCN(c5ccccn5)CC4)c32)cc1 (centres undefined)	2.52%
Cc1cnc(C(=O)OCC(=O)Nc2cccc(S(=O)(=O)N3CCCCC3)c2)cn1	inactive
CN(CC(=O)Nc1ccc(S(=O)(=O)N2CCCC2)cc1)Cc1ccc(Cl)cc1Cl	13.3% (active)
CC(C)(C)OC(=O)NCC(=O)Oc1cc2oc(=O)cc(-c3ccccc3)c2cc1Cl	24.3% (active)
O=C(Nc1ccn(-c2ccccc2)n1)c1ccc(Cl)cc1	0.155%
Cc1ccc(N2C(=O)[C@@H]3C(C(=O)C(c4ccccc4)c4ccccc4)=NN[C@@H]3C2=O)cc1	0.425%
CCc1cccc(CC)c1NC(=O)C1CN(S(=O)(=O)c2ccccc2)CCN1S(=O)(=O)c1ccccc1 (centres undefined)	1.21%
COc1ccc(NC(=O)CC2(Cc3ccccc3)CCOC(C)(C)C2)cc1 (centres undefined)	inactive
CC12CCC(C(=O)N(c3ccc(Cl)cc3)C1=O)C2(C)C (centres undefined)	inactive
